A549 viability: counter-screen for Nrf2 inhibitors: cytotoxicity in A549 cells. A549 ARE-Fluc cells, CellTiter-Fluor viability, 18-24 h. Potency, µM (highest dose often 46 µM), without a hit: at the top dose activity change, negative = cytotoxicity, hits mostly inhibitors. 390,000 compounds, 0.16% hits. AID 504648; note: potency is the fitted concentration of half-maximal effect; % is set by controls: 0 for no effect and ±100 for the full control effect
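Cytotoxicity counterscreen: CellTiter-Fluor fluorescence was measured in A549 ARE_Fluc cells after 18-24 h of compound exposure in a concentration series. The subsequent BugLite luminescent read reports ARE-luciferase activity.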
ALOX12 inh: inhibitors of human 12S-lipoxygenase ALOX12; P18054; purified 12hLO, xylenol orange hydroperoxide absorbance; Potency, µM (series often up to 108 µM), inactives show at the highest dose activity change, negative = inhibition, hits mostly inhibitors; 580,000 compounds, 1.1% hits; AID 1671190; note: potency is the fitted concentration of half-maximal effect; % is set by controls: 0 for no effect and ±100 for the full control effect
Target sequence (P18054 whole entry, looked up): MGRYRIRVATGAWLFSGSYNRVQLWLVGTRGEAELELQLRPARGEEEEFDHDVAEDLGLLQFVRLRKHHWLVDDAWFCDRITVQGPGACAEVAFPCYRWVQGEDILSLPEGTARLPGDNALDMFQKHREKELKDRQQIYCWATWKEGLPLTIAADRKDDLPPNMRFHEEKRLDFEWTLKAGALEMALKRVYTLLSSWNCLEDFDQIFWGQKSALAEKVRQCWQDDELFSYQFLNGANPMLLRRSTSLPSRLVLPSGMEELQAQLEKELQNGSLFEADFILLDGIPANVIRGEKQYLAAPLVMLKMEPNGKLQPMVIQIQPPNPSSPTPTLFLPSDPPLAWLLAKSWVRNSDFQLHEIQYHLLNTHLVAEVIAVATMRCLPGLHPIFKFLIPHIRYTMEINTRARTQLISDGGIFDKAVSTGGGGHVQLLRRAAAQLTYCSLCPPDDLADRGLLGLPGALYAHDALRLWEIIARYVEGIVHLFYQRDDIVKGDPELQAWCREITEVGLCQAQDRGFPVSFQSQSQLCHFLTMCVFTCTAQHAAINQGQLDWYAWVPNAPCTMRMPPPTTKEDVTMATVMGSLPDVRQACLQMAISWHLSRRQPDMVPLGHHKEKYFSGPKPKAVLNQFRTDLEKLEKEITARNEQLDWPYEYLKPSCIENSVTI
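Purified human 12hLO (150 nM final) in 25 mM Hepes, 0.01% Triton X-100, pH 7.0 was preincubated 15 min at room temperature with compound. Then 40 uM arachidonic acid was added, 30 min. Hydroperoxide was read by Fe-XO absorbance ratio 573/405 nm.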
Nrf2 ARE act: activates Nrf2 signaling; AID 624171; 410,000 compounds, 0.31% hits; AREc32 ARE-luciferase reporter (MCF7-derived line), luminescence, 24 h; Potency, µM (top dose mostly 46.1 µM), inactives show at the top dose activation, hits mostly activators; note: potency is the fitted concentration of half-maximal effect; % of control where 0% means no effect; nearly all actives have a fitted effect of over 65% in size
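Quantitative high-throughput format: AREc32 reporter cells, 1000 per well, received compound by pin transfer and were incubated 24 hr at 37 deg C, 5% CO2, before Steady-Glo luminescence detection.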
Nrf2 block: blocks Nrf2 signaling; A549 ARE-Fluc reporter, luciferase luminescence, 18-24 h; 360,000 compounds, 2.1% hits; Potency, µM (highest dose often 46 µM), without a hit: top-dose activity change, negative = inhibition, most hits filed as inhibitors; note: potency is the fitted concentration of half-maximal effect; % is set by controls: 0 for no effect and ±100 for the full control effect; nearly all actives have a fitted effect of over 60% in size
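Two sequential reads on A549 ARE_Fluc cells exposed to compound for 18-24 h: a CellTiter-Fluor fluorescence read for viability, then a luciferase luminescence read for Nrf2/ARE activity.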
ERG Ets-DNA blk: blocks human ERG Ets domain binding to DNA. 370,000 compounds, 0.028% hits. AID 624246. Potency, µM (top dose mostly 76.9 µM), for the others: at the top dose FP activity, negative = inhibition, actives largely listed as inhibitors. P11308. fluorescence polarization, His-ERG Ets domain / labelled DNA; active = well fitted inhibition curve with a large enough effect in the polarisation, with a control signal flat; inconclusive = small, poorly fitted or top-dose-only effect, or effect the other way, or a change in a side signal; inactive = no such curve, though single readings can be large or run the other way; the % refers to the polarisation;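 note: polarization taken with two DNA probes labelled with fluorescein and Texas red; potency is the fitted concentration of half-maximal effect; % of control where 0% means no effect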
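His-tagged ERG Ets domain (1 uM in the protein solution; 300mM KCl, 50mM Tris-HCl, 1mM EDTA, 1mM DTT, pH 7.5) received compound, then a probe mix of 5 nM fluorescein-DNA and 100nM Texas-615-DNA. Fluorescence polarization was read for both dyes.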
LDHA inh: LDHA (human) enzyme inhibition. purified LDHA, NADH/diaphorase-resazurin fluorescence; hits give low values. activity change, % (values are at about 110 or 230 µM). 480,000 compounds, 0.15% hits. AID 1347041; in the data active = activity change below about -30%; inconclusive = mostly about -25% to -30%;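 note: plate controls were DMSO wells for no effect and wells without enzyme for full effect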
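LDH5 2 nM; NADH 0.06 mM, pyruvate 0.2 mM; 200 mM Tris pH 7.4, EDTA, Tween-20; 5 min RT. Detection: diaphorase 0.133 mg/mL + resazurin 37 µM, fluorescence ex540/em590 at 0 and 20 min; normalized to enzyme-free and DMSO wells.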
* = called active by the depositor; ? = inconclusive; . = no result shown; [ ] = dose if it differs, or a comment. Compounds with a hit are over-represented: about 2.7% of the library has one in this group of screens. Unless noted, calls come from the whole dose curve; as a rule, active = well fitted curve in the direction sought with a large enough effect; inconclusive = small, poorly fitted or top-dose-only effect, or another doubt; inactive = no such curve, though single readings can be large; an effect the other way counts as inactive or inconclusive.

SMILES	A549 viability	ALOX12 inh	Nrf2 ARE act	Nrf2 block	ERG Ets-DNA blk	LDHA inh
COCCn1c(C)cc(C2=NNC(=NC3CC3)SC2)c1C	-9%	-11%	-3%	0.58µM*	-1%	-3
Cc1cccc(Nc2ncnc3sccc23)c1C	.	-43%	.	.	.	1
O=C(CN1CCCc2c(F)cc(F)cc21)Nc1cccc2nsnc12	.	-12%	.	.	.	87
CCN(CC)c1ccc(NC(=O)C2CCCN(S(=O)(=O)c3cnc[nH]3)C2)c(C)c1 (configuration not stated)	1%	4%	-1%	23µM*	18%	9
CCCCCC(=O)Nc1cc(N(C)C)nc2ccccc12	3%	-2%	2%	-8%	-7%	-4
CCCN(CCC)c1nc(OC(C(F)(F)F)C(F)(F)F)nc(N2CCOCC2)n1	.	-5%	.	.	.	1
O=C(CSc1nc2cc([N+](=O)[O-])ccc2o1)Nc1ccc(F)c(F)c1	.	?	.	.	.	-5
COc1ccc(-c2nnc(COc3ccc4ccccc4c3)o2)cc1OC	.	0%	4%	23µM*	10%	-3
CC(C)(C)OC(=O)COc1ccc2cc(-c3ccccc3)c(=O)oc2c1	.	31%	.	.	.	4
COc1cccc(CC(=O)Nc2ccc3nc(Nc4cccc(C(F)(F)F)c4)cc(C)c3c2)c1	-28%	0%	-1%	?	6%	-1
Cc1cnc(NC(=O)CCNC(=O)c2ccsc2)s1	.	?	.	.	.	-1
O=C(COc1ccccc1F)Nc1ccc2nc(SCC(=O)N3CCOCC3)sc2c1	-13%	-22%	2%	18µM*	1%	2
CNC(=O)CSc1nnnn1-c1cc(C)ccc1C	0%	0%[57.4 µM]	0%	-5%	9%	-4
Cc1ccccc1CS(=O)(=O)c1cnc2ccccc2n1	0%	392%	8.9µM*	-13%	5%	-3
O=C1c2ccccc2S(=O)(=O)N1Cc1nc(-c2ccc(Cl)cc2Cl)cs1	.	?	.	.	.	-3
Cc1ccc(C)c(N2CCN(C(=O)Cc3cn(C)c4ccccc34)CC2)c1	?	?	3%	21µM*	2%	5
Cc1cccc(N2CCN(CC(=O)NCC3CCCCC3)CC2)c1C	8%	0.89µM*	0%	-22%	-1%	-13
c1coc(CNc2ncnc3c2oc2ccccc23)c1	-3%	5%	1.6µM*	?	.	-15
CCN1CCN(C(=O)CS(=O)(=O)Cc2nc(-c3ccccc3C)oc2C)CC1	-1%	15%	0%	-7%	2%	-7
C#CCOc1c(Cl)cc(/C=C2/C(=O)ON=C2C)cc1OCC	5%	45µM*	-1%	13%	6%	-2
CCOC(=O)C1CCCN(S(=O)(=O)c2ccc3c(c2)CCN3C(=O)CC)C1 (configuration not stated)	0%	?	0%	9.2µM*	2%	-6
O=[N+]([O-])c1ccc(N2CCN(c3ccc(O)cc3)CC2)cn1	-27%	?	1%	21µM*	-9%	16
CCCCn1c(N)c(N(CC(C)C)C(=O)c2cc(-c3ccco3)nc3ccccc23)c(=O)[nH]c1=O	2%	40µM*	27%	3%	0%	-2
CC(=O)c1cccc(NC(=O)CC2C=CCC2)c1 (configuration not stated)	.	-4%	.	.	.	0
CCOC(=O)c1ccc(N2C(=O)c3n[nH]c(-c4ccco4)c3C2c2cccc(OC)c2)cc1 (configuration not stated)	-29%	-20%	-2%	?	3%	4
SMILES	A549 viability	ALOX12 inh	Nrf2 ARE act	Nrf2 block	ERG Ets-DNA blk	LDHA inh
Cc1nn(CCCC(=O)Nc2cccc(F)c2)c(=O)c2c1sc1ccccc12	-13%	0%	-1%	2.6µM*	-6%	-2
C/C(CCC(C)C)=N\NC(=S)NCc1ccccc1	15%	?	0%	2%	2%	-2
O=C(c1ccc2c(=O)n3c(nc2c1)CCCCC3)N1CCN(c2ccc([N+](=O)[O-])cc2)CC1	?	-13%	0%	23µM*	-6%	0
CCOc1ccc(/C=C2\SC(=S)N(C(C(=O)O)c3ccccc3)C2=O)cc1OC (configuration not stated)	-1%	16µM*	3%	19%	-4%	0
Cc1nc2cc(F)ccc2cc1C(=O)N1CCN(Cc2ccccc2F)CC1	.	?	.	.	.	27
C/C(=N\NC(=S)NC1CCCCC1)c1ccc(O)cc1	3%	?	4%	-24%	-4%	-7
O=C(/C=C/c1ccco1)NC(=S)Nc1ccc(Cl)cn1	2%	35µM*	?	6%	11%	-2
CC1=NC(=O)C(N=Nc2cccc(C(=O)O)c2)N1c1ccccc1 (configuration not stated)	-16%	7.1µM*	-1%	?	1%	?
COc1ccc(-c2nc(C(N)=O)c3[nH]c(=O)n(-c4cccc(Cl)c4)c3n2)cc1OC	?	4%	4%	26µM*	-5%	-6
Cc1cc(Cl)ccc1NS(=O)(=O)c1cc2[nH]c(=O)c(=O)[nH]c2cc1C	-3%	?	0%	?	1%	-4
COC(=O)c1sc(N2C(=O)C(O)=C(C(=O)c3ccc(C)o3)C2c2ccco2)nc1C (configuration not stated)	-4%	?	9%	3%	11%	-3
C/C=C/C=C/C(=O)NCc1ccc(C(=O)NC)cc1	.	?	.	.	.	-10
Oc1cc2c(cc1C(c1ccc(Br)cc1)N1CCCC1)OCO2 (configuration not stated)	1%	11µM*	?	7%	8%	20
Nc1c(S(=O)(=O)c2ccccc2)c2nc3ccccc3nc2n1Cc1ccco1	?	?	0%	26µM*	12%	-12
COc1cc(-c2nnc(NC(=O)CCS(=O)(=O)c3ccc(F)cc3)o2)cc(OC)c1OC	-7%	16%	25%	-2%	.	-1
CN(C)CCn1c(=O)n(CC(=O)O)c(=O)c2c3c(sc21)COC(C)(C)C3	.	33%	.	.	.	3
COc1ccc(-c2cc(C(=O)N3CCN(CC(=O)N(C)C)CC3)c3ccccc3n2)cc1	.	?	.	.	.	0
O=C(NCc1cccs1)C(=O)NCC(c1ccco1)N1CCN(c2ccccc2F)CC1 (configuration not stated)	10%	3%	0%	21µM*	-1%	-3
CCOC(=O)Cn1c(C2CC(=O)N(c3ccc(C)cc3)C2)nc2ccccc21 (configuration not stated)	-13%	-21%	0%	21µM*	-1%	-4
Cc1cc(C)cc(NS(=O)(=O)c2ccc3[nH]cc(C(=O)NC4CCCCC4)c(=O)c3c2)c1	-16%	?	-3%	23µM*	8%	4
O=C(CN1CCN(c2ccccc2F)CC1)NC(=O)NCC(F)(F)F	.	1%	.	.	.	-12
C=CCOC(=O)C1=C(C)NC(=S)NC1/C=C/c1ccccc1 (configuration not stated)	-1%	-26%	3%	?	9%	-1

High-throughput results from PubChem BioAssay.
